High-throughput results deposited in PubChem BioAssay by several laboratories.
Shown are actives, neighbours in structure and some others; about 1.6% of the full set was active somewhere.
GC-B act: human GC-B receptor activators, primary screen, HEK293 GC-B cells, cGMP TR-FRET, EC30 CNP; 0.11% of 370,000 active; 0% at EC30 CNP, 100% saturating CNP; Atrial natriuretic peptide receptor 2 (Homo sapiens), P20594; activation, % at 10 µM; AID 1920062, 2024;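 active = activation at 10 µM reaching about 35% in either raw or pattern-adjusted values, limit read from the data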
V-ATPase pH: regulators of yeast V-ATPase proton pumping, primary screen, pHLuorin cytosolic pH fluorescence | S. cerevisiae | response, % at 10 µM | 0.37% of 350,000 active; in the data active = response mostly above about 7.3%, no sharp cut-off; inactive = mostly below about 5.4%; also: actives read high
PG9 Ab binder: binders of HIV-1 gp120 antibody PG9, primary screen, biochemical, TR-FRET; inhibition, % at 6.7 µM; 0.43% of 360,000 active; TR-FRET gp120-PG9 antibody binding; in the data active = inhibition above about 8.5%
NR1D1 modulator: modulators of Rev-erb alpha DNA binding, primary screen, biochemical, FITC-DNA, fluorescence polarization, uHTS; Nuclear receptor subfamily 1 group D member 1 (Homo sapiens), P20393; Rev-erbα–FITC-DNA binding, 90 min; activity, % at 10 µM; 0.79% of 370,000 active; AID 1259318, 2017;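 active = activity above about 14%, limit read from the data; passing the limit was not always enough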
Target sequence (P20393 whole entry, looked up): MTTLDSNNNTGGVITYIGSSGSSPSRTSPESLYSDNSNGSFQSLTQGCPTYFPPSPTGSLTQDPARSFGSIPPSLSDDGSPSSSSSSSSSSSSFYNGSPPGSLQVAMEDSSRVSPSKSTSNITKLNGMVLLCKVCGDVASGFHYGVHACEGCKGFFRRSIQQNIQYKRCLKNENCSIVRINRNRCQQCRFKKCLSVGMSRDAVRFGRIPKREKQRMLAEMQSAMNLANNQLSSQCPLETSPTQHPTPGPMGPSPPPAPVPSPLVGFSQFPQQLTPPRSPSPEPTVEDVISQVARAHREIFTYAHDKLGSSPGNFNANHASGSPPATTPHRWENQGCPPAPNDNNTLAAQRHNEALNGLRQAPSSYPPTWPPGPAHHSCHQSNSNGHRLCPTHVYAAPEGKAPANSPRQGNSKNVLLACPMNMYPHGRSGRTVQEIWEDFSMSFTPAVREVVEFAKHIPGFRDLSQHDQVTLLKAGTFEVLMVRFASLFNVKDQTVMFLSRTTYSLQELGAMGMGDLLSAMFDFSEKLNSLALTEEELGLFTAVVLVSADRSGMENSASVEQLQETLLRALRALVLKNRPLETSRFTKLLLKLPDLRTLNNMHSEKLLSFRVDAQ
GC-A act: GC-A stimulated cGMP production enhancers – HEK293 GC-A cells, cGMP TR-FRET, EC30 ANP, primary screen. Atrial natriuretic peptide receptor 1 (Homo sapiens), P16066. 0% at EC30 ANP, 100% saturating ANP. activation, % at 10 µM. 0.14% of 370,000 active. AID 1671463, 2021; in the data active = activation above about 40%
Rev-erbA confirm: modulators of Rev-erb alpha DNA binding, confirmation, biochemical, FITC-DNA, fluorescence polarization, single point. shares compounds with NR1D1 modulator. activation, % at 25 µM. 61% of 3,000 active. AID 1259319, 2017. 90 min;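 active = activation at or above a set limit, or at least 3 SD above the negative control mean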
RORg counter: modulation of RORgamma DNA binding, dose response, counter-screen for Rev-erb alpha modulator project, biochemical, fluorescence polarization, FITC-DNA; shares compounds with NR1D1 modulator; AID 1259320, 2017; purified RORgamma protein-FITC-DNA binding; 8% of 910 active; IC50, µM;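 active = Compounds whose fitted half-maximal concentration for disrupting protein-DNA binding is below 10 micromolar; the record names Rev-erb in its text, so the target is in doubt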
Of the large screens only hits and unclear results are named; the others gave an inactive call (follow-up assays come after a bar, where shown).

O=[N+]([O-])c1cccc(OCCCN2CCC(C(O)(c3ccccc3)c3ccccc3)CC2)c1	none (no result: V-ATPase pH, PG9 Ab binder)
CCCN(CCC)C(=O)c1cc2c(=O)[nH]c3ccc(C)cc3c2s1	none
Cc1ccc2cc(-c3noc(C4CCCCC4)n3)c(=O)[nH]c2c1	NR1D1 modulator 41 | Rev-erbA confirm 34 | RORg counter inactive
C=CCn1c(=O)c(C(=O)NCCc2ccc(Cl)cc2)c(O)c2cc(OC)c(OC)cc21	NR1D1 modulator 28.9 | Rev-erbA confirm inactive
O=C1c2ccccc2C(Nc2ccc(S(=O)(=O)N3CCCCC3)cc2)N1c1ccccn1 (stereo unspecified)	NR1D1 modulator 25 | Rev-erbA confirm 21
Cc1nc(SCC(=O)NCc2ccccc2)c2oc3ccccc3c2n1	NR1D1 modulator 43.9 | Rev-erbA confirm 188.7 | RORg counter inactive
C(=C\c1ccncc1)/c1ccncc1	none
COc1cc2[nH]c(=O)c(C(=O)NCc3ccc(F)cc3)c(O)c2cc1OC	NR1D1 modulator 25 | Rev-erbA confirm 19
O=C(Nc1ccc(C(=O)O)cc1)/C(=C\c1ccc2c(c1)OCO2)NC(=O)c1ccc(Br)o1	none
Cn1ccc2ccc(-c3ccc4c(c3)[C@]3(CCC[C@@H](OCc5ccccc5)[C@@H]3NC(=O)CCc3ccccc3)C(=O)N4Cc3ccccc3)cc21	none (no result: V-ATPase pH, PG9 Ab binder)
Cc1ccccc1NCC(=O)Nc1cc(S(=O)(=O)N2CCCCC2)ccc1C	none
CCOC(=O)c1cnc2cc(-c3ccc(Cl)cc3)nn2c1N	NR1D1 modulator 20 | Rev-erbA confirm inactive
C=CCNC(=O)CSc1nc2c(c(=O)[nH]1)CCCC2	none (no result: V-ATPase pH, PG9 Ab binder)
COc1cc(-c2nc3sc(C)c(C)c3c(=O)o2)cc(OC)c1OC	NR1D1 modulator 31 | Rev-erbA confirm inactive
CCCN(C(=O)c1ccco1)c1nnc(-c2cccc(C)c2)s1	none
CC1=C(C)C(=O)C(C(CCCCCC(=O)O)c2ccccc2)=C(C)C1=O (stereo unspecified)	none (no result: GC-B act, V-ATPase pH, PG9 Ab binder, GC-A act)
Clc1ccccc1Sc1cnc2ccccc2n1	none
CCOC(=O)c1c(-c2ccccc2)csc1NC(=O)c1cccc(N2C(=O)CCC2=O)c1	NR1D1 modulator 26 | Rev-erbA confirm inactive
CCOC(=O)c1c(-c2ccc(C)cc2)csc1NC(=O)c1ccc(N2C(=O)CCC2=O)cc1	none
CCOc1ccc(-c2nnc3ccc(SCC(=O)Nc4nc5ccccc5s4)nn23)cc1	none
Cn1c(=O)c2c(nc(SCC(=O)c3cccs3)n2Cc2ccc(F)cc2)n(C)c1=O	NR1D1 modulator 133 | Rev-erbA confirm 100 | RORg counter inactive
CN(C(=O)CSc1nnc(Nc2ccccc2F)s1)C1CCS(=O)(=O)C1 (stereo unspecified)	none
COC(=O)c1cc(NC(=O)c2ccccc2)c(=O)oc1/C=C/Nc1ccc(Oc2ccccc2)cc1	NR1D1 modulator 33 | Rev-erbA confirm inactive
O=C(COc1nc2ccccc2nc1N1CCOCC1)N1CCc2ccccc21	NR1D1 modulator 97 | Rev-erbA confirm 62 | RORg counter 4.3
CN(Cc1ccccc1)C(=O)c1cnc(Cc2c[nH]c3ccccc23)c(I)c1	NR1D1 modulator 16 (no result: V-ATPase pH) | Rev-erbA confirm inactive
CC12CCC3c4ccc(O)cc4CCC3C1C[C@H](O)[C@@H]2O (stereo partly specified)	none (no result: GC-B act, V-ATPase pH, PG9 Ab binder, GC-A act)
CCCn1c(N)c(C(=O)CSc2nc3ccccc3c(=O)n2Cc2ccccc2)c(=O)[nH]c1=O	NR1D1 modulator 74 | Rev-erbA confirm 61
Cc1ccc(-c2cc(C(=O)NN=Cc3cccc(Oc4ccccc4)c3)[nH]n2)cc1C	none (no result: V-ATPase pH, PG9 Ab binder)
COc1ccc2[nH]c(C(=O)Nc3ccc(C)c(F)c3)cc2c1	NR1D1 modulator 49 | Rev-erbA confirm 44 | RORg counter 1.5
COc1ccc(C(=O)Nc2ccc(C(F)(F)F)n(C)c2=O)cc1	NR1D1 modulator 47 | Rev-erbA confirm 32 | RORg counter inactive
COc1ccc(OC)c(Nc2nc(C)nc3c2oc2ccccc23)c1	none
COc1ccc(/C=C2/SC(=O)N(CCC(=O)Nc3ccccc3)C2=O)cc1OC	NR1D1 modulator 24 | Rev-erbA confirm 31 | RORg counter inactive
NS(=O)(=O)c1ccc(CCNc2ccn3nc(-c4cccc(C(F)(F)F)c4)cc3n2)cc1	NR1D1 modulator 28 (no result: V-ATPase pH) | Rev-erbA confirm inactive
Cc1sc(NC(=O)Cc2ccc3c(c2)OCO3)nc1-c1ccc2c(c1)CCN2C(=O)c1ccccc1F	NR1D1 modulator 45 | Rev-erbA confirm 53
CCC(C)C(=O)O[C@H]1C[C@H](O)C=C2C=C[C@H](C)[C@H](CC[C@@H](O)C[C@@H](O)CC(=O)O)C21 (stereo partly specified)	none (no result: GC-B act, V-ATPase pH, PG9 Ab binder, GC-A act)
COc1ccc2cc(C(=O)COC(=O)COc3ccc4c(C)cc(=O)oc4c3)ccc2c1	NR1D1 modulator 85 | Rev-erbA confirm 52 | RORg counter inactive
Cc1cc(C)c(NC(=O)CSc2nc(COc3ccccc3)nc3ccccc23)c(C)c1	NR1D1 modulator 54.8 | Rev-erbA confirm 47.2 | RORg counter inactive
CCCCNc1ccc2c3c(cccc13)C(=O)N(CCCC)C2=O	NR1D1 modulator 108 | Rev-erbA confirm 128 | RORg counter inactive
COc1ccc(-c2cc3ncc(C(C)=O)c(C)n3n2)cc1	NR1D1 modulator 36 | Rev-erbA confirm inactive
CN1C(=O)/C(=C/C=C2\SCCN2C)N(C)C1=S	NR1D1 modulator 51 | Rev-erbA confirm 22
O=C(COCc1ccccc1)N1CC[C@H]2[C@H](CCCN2Cc2cc(F)cc(F)c2)C1	none (no result: V-ATPase pH, PG9 Ab binder)
COC(=O)[C@@]12CCCCN1[C@H](c1ccc(-c3cc(C(C)=O)cs3)c(OC)c1)[C@H]1C(=O)N(C)C(=O)[C@H]12	NR1D1 modulator 40.7 | Rev-erbA confirm 34.4
COc1ccc(C2C(C(=O)Nc3ccc(F)cc3)CCC(=O)N2c2ccc(OC)cc2)cc1 (stereo unspecified)	none (no result: V-ATPase pH, PG9 Ab binder)
CCCCOCCCNC(=O)C[C@H]1C[C@@]2(C(=O)OC)C(=C[C@H](C(C)(C)C)O[C@@H]2C)N(Cc2ccco2)C1=O	none (no result: V-ATPase pH, PG9 Ab binder)
CSc1nc2ccc3nc(NC(=O)c4ccccc4)sc3c2s1	NR1D1 modulator 38 | Rev-erbA confirm inactive
O=c1c2cc(Br)ccc2[nH]c(=S)n1Cc1ccccn1	none
O=C(NC1CCCCN(Cc2ccc(Cl)cc2)C1=O)c1ccc(F)c(F)c1 (stereo unspecified)	none (no result: V-ATPase pH, PG9 Ab binder)
COC(=O)[C@]12C[C@H](CC(=O)N3CCN(C(=O)C4CC4)CC3)C(=O)N(CCc3ccc(OC)c(OC)c3)C1=C[C@H](C(C)C)O[C@@H]2C1CC1	none (no result: V-ATPase pH, PG9 Ab binder)
O=C(CSc1nc2ccccc2c(=O)n1-c1ccc(F)cc1)Nc1ccc(N2CCOCC2)cc1	none
C[C@H](CCC(=O)O)[C@H]1CCC2C3C(CC[C@@]21C)[C@@]1(C)CC[C@@H](O)C[C@H]1C[C@@H]3O (stereo partly specified)	none (no result: GC-B act, V-ATPase pH, PG9 Ab binder, GC-A act)
CC(=O)NN1C(=O)/C(=C\c2ccc(O)cc2)SC1=S	NR1D1 modulator 20 | Rev-erbA confirm 19
O=C(OCc1cn(Cc2c(F)cccc2F)nn1)N1CCOCC1	none (no result: V-ATPase pH, PG9 Ab binder)
